Hits are enriched below; roughly 3.6% of the tested compounds scored in any of these assays.
TRHR enhancer: TRH receptor (human) allosteric enhancement; enhancement, % at 2 µM; 360,000 tested, 0.66% active; AID 493056; TRHR cells, fluo-8 calcium fluorescence, EC20 TRH enhancement; in the data active means enhancement above about 30%
Target sequence (P34981 whole entry, looked up): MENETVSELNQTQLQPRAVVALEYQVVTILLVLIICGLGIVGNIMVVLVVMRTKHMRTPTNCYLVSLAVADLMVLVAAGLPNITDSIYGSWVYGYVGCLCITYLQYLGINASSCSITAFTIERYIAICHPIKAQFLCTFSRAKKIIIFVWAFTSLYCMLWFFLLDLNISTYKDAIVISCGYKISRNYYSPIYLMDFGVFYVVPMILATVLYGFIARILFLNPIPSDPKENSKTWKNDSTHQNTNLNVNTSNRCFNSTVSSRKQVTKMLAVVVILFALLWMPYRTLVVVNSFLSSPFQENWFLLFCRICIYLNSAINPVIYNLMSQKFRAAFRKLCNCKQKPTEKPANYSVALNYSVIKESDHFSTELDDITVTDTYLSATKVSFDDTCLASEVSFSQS
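Enhancer read-out: after compound pinning and an initial kinetic agonist-mode read, an EC20 of TRH (10 nM final) was injected and fluo-8 calcium signal (Ex 480/Em 530) followed at 1 s/cycle for 100 cycles in TRHR-expressing cells.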
D1 antagonist: human D1 dopamine receptor antagonism; AID 504652; 360,000 tested, 3.2% active; HEK293 TREx D1 cells, calcium flux, dopamine EC80; hits give low values; activity change, negative = inhibition, % at 10 µM; P21728; in the data active means activity change below about -30%
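Antagonism measured as reduced calcium response to an EC80 dopamine addition following 180 s compound pre-read; cells were inducible HEK293 Trex D1 plated overnight at 30 C, read kinetically at 1 cycle/sec.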
TRHR ag: agonists of human TRH receptor | activation, % at 2 µM | TRHR cells, calcium flux fluo-8, FDSS agonist mode | 360,000 tested, 0.18% active | AID 493084 | P34981
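In this calcium-flux screen, cells bearing human TRHR are dye-loaded with fluo-8, baselined for 10 cycles, then exposed to library compounds; positive kinetic calcium responses during the agonist phase mark hits, with TRH as control.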
D1 ag: human D1 receptor agonism | HEK293 T-REx D1 cells, calcium flux, agonist mode | 360,000 tested, 1% active | AID 504660 | P21728 | activation, % at 2 µM
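Tetracycline-induced HEK293 TREx D1 cells, force-coupled to calcium signalling, were dye-loaded with a no-wash calcium kit. Compound was pin-added after a 10 s baseline. Fluorescence was read kinetically at 1 cycle/s for 180 s, with calcium rises flagged as agonism.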
LDHA block: inhibitors of human lactate dehydrogenase A. P00338. purified LDHA, NADH/diaphorase-resazurin fluorescence; hits give low values. activity change, % (values are at about 110 or 230 µM). 480,000 tested, 0.15% active. AID 1347041; in the data active means activity change below about -30%
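LDH5 2 nM; NADH 0.06 mM, pyruvate 0.2 mM; 200 mM Tris pH 7.4, EDTA, Tween-20; 5 min RT. Detection: diaphorase 0.133 mg/mL + resazurin 37 µM, fluorescence ex540/em590 at 0 and 20 min; normalized to enzyme-free and DMSO wells.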
D1 PAM: potentiators of human D1 dopamine receptor. 360,000 tested, 0.036% active. HEK293 TREx D1 cells, calcium flux, dopamine EC20 potentiation. potentiation, % at 10 µM. P21728; in the data active means potentiation above about 30%
Hits are given with their value; n = inactive; x = not tested or not shown; ! = a repeat was not active. Unless noted, no stated cut-off is given here; in the data, active means activation above about 30%; inactive means the rest.

SMILES | TRHR enhancer | D1 antagonist | TRHR ag | D1 ag | LDHA block | D1 PAM
O=C(Nc1ccc2nc(N3CCOCC3)sc2c1)c1cc2ccccc2o1 | x | x | x | x | n | x
CC(C)(C)c1ccc(OCCNC(=S)Nc2ccccc2)cc1 | n | n | n | n | n | n
O=C(COC(=O)C1CCN(S(=O)(=O)c2cc([N+](=O)[O-])ccc2Cl)CC1)Nc1ncc(Cl)cc1Cl | n | -34 | n | n | n | n
CCc1ccc(Nc2ccc(C(N)=O)cc2[N+](=O)[O-])cc1 | n | -40 | n | n | n | n
COc1ccc(NC(=O)/C(C#N)=C/c2c(C)nn(-c3ccc(F)cc3)c2Cl)cc1OC | n | -32.2 | n | n | n | n
CCN(CC)c1ccc(-c2nnc(SCCS(=O)(=O)c3ccc(Br)cc3)o2)cc1 | x | x | x | x | n | x
OC(CNCCc1ccc(C(F)(F)F)cc1)COC(c1ccccc1)c1ccccc1 (stereo unspecified) | n | n | n | 100.6 | n | 52.0
Fc1ccc(-n2cc(CNCCc3cccnc3)c(-c3ccccc3Cl)n2)cc1 | n | n | n | 61.5 | n | n
CC(C(=O)Nc1ccc(F)cc1)N1CCN(C(=O)c2cccs2)CC1 (stereo unspecified) | x | x | x | x | n | x
Cc1nc2ccc(S(=O)(=O)Nc3ccc(-c4nc5cccnc5s4)cc3)cc2s1 | n | -54 | n | n | n | n
CCCc1cc(=O)oc2cc(C)c3c(C)coc3c12 | n | n | n | n | n | n
Fc1ccc(CNC(=S)Nc2cccc(C(F)(F)F)c2)cc1 | n | n | n | n | n | n
C/C=N/NC(=O)CCNC(=O)c1ccccc1 | 33.2 | n | n | n | n | n
COc1cc(CN2CCC(CO)(Cc3cccc(C(F)(F)F)c3)CC2)ccc1F | n | n | n | 52 | n | n
O=C1C=Cc2ccccc2/C1=C/N(O)c1ccccc1 | x | x | x | x | n | x
COc1ccc(S(=O)(=O)c2nnn(-c3cc(Cl)c(OC)cc3OC)c2C)cc1 | n | n | n | 61 | n | n
CCCc1cc(=O)oc2c(CN(CC)CC)c(O)c(Cl)cc12 | n | -43.6 | n | n | n | n
Cc1ccc(S(=O)(=O)NCC(=O)NCC(=O)OCc2c(F)cccc2Cl)cc1 | n | -62.5 | n | n | n | n
CN1C(=O)C2(c3ccccc31)c1c(oc3ccccc3c1=O)C(=O)N2CCCO (stereo unspecified) | n | -30.9 | n | n | n | n
COC(=O)c1sc(=S)n(-c2ccccc2C)c1N | x | x | x | x | n | x
Cc1cc(C)cc(NC(=S)NCC2CCN(C(C)c3ccccc3)C2)c1 (stereo unspecified) | n | n | n | n | n | n
Cc1ccc(N2CCN(C(=S)Nc3ccc(Cl)cc3)CC2)cc1 | n | n | n | n | n | n
COc1ccc(C(CNC(=O)c2cccc(S(=O)(=O)Nc3ccc(F)cc3)c2)N(C)C)cc1 (stereo unspecified) | 33 | n | n | 44 | n | n
CC(=O)c1cc(-c2ccccc2)n(CCC(=O)Nc2cc(C)cc(C)c2)c1C | n | n | n | n | n | n
Nc1c(C(=O)Nc2nc3ccccc3s2)sc2nc(-c3cccs3)ccc12 | n | n | n | 112.1 | n | n
SMILES | TRHR enhancer | D1 antagonist | TRHR ag | D1 ag | LDHA block | D1 PAM
Cc1cc(C)nc(NC(=O)Nc2cccc(Cl)c2)n1 | x | x | x | x | n | x
COc1cccc(-c2nn(-c3ccccc3)cc2C(=O)NCC(C)(C)N2CCOCC2)c1 | x | x | x | x | -31 | x
O=C(CC1C(=O)N(Cc2ccccn2)c2nc3ccccc3n21)Nc1ccccc1 (stereo unspecified) | x | x | x | x | n | x
CCc1ccc(OCC(=O)Nc2nc(-c3ccc(S(=O)(=O)N4CCOCC4)cc3)cs2)cc1 | x | x | x | x | n | x
COc1cc(NC(=O)CSc2nc(Cl)nc3nc[nH]c23)cc(OC)c1OC | x | x | x | x | n | x
CCc1nnc(NC(=O)C2Cc3ccccc3CN2S(=O)(=O)c2ccc(C)cc2)s1 (stereo unspecified) | n | n | n | n | n | n
COC(=O)c1ccc(N2CC3=C(C2=O)C(c2ccccc2)NC(=O)N3C)cc1 (stereo unspecified) | x | x | x | x | n | x
CN(C)CCNC(=O)c1cc2c(s1)-c1ccc(Cl)cc1SC2 | n | -48 | n | n | n | n
CN(C)C(=O)N1CCC(C(=O)NCc2ccccc2)CC1 | 34.4 | n | n | n | n | n
Oc1ccccc1CNCC12CC3CC(CC(C3)C1)C2 | n | n | n | 53 | n | n
CCOC(=O)NC(=O)c1cn(Nc2ncc(Cl)cc2C(F)(F)F)c(=O)[nH]c1=O | n | -43.6 | n | n | n | n
CC1C(=O)N2CCCc3cc(S(=O)(=O)Nc4ccccc4C(N)=O)cc1c32 (stereo unspecified) | 32 | n | n | n | n | n
O=C(c1cc(F)cc(F)c1)N1CCSc2ccc(Cl)cc21 | x | x | x | x | n | x
CC(=O)c1c(Cl)nc2ccc(Br)cc2c1-c1ccccc1 | 35.0 | n | n | n | n | n
COc1cc(OC)c(NC(=O)CSc2cc(=O)n(C)c3ccc(Cl)cc23)cc1Cl | 40.3 | n | n | n | n | n
Cc1ccc2[nH]c3c(N4CCN(Cc5ccccc5)CC4)ncnc3c2c1 | n | -36.7 | n | n | n | n
O=C(/C=C/N(C1CCCCC1)C1CCCCC1)C(F)(F)F | x | x | x | x | n | x
O=C(C1CC1)N1CCc2cc(Br)cc(S(=O)(=O)NCc3ccco3)c21 | n | -31 | n | n | n | n
Nc1ccc2c(c1)C(=O)NC2 | x | x | x | x | n | x
Cc1[nH]c2ccccc2c1C1c2ccccc2C(=O)N1CCC(=O)N1CCN(c2ccccc2)CC1 (stereo unspecified) | x | x | x | x | n | x
Cc1nc2ccc(NS(=O)(=O)c3ccc4c(c3)OCCO4)cc2s1 | n | -31 | n | n | n | n
CC12CCC(C(=O)N(c3ccccc3Cl)C1=O)C2(C)C (stereo unspecified) | 34 | n | n | n | n | n
COc1ccc(C(=O)COC(=O)Cn2c(C)csc2=O)c(OC)c1 | n | -33.3 | n | n | n | n
Cc1ccc(Cl)cc1N1CCN(CC(=O)NC2CCCCC2)CC1 | x | x | x | x | n | x
Cc1cccc(N2CCN(C(=O)Nc3ccc(F)cc3)CC2C)c1 (stereo unspecified) | n | n | n | 33 | n | n
SMILES | TRHR enhancer | D1 antagonist | TRHR ag | D1 ag | LDHA block | D1 PAM
CCCc1nc2oc3ccccc3c(=O)c2c(=O)n1-c1ccc(C)cc1 | n | n | n | 37 | n | n
COc1ccc(OCCN(C)C(=O)c2cc(Br)c[nH]2)cc1 | x | x | x | x | n | x
CCCCc1ccc(C#Cc2ccc(OCC)cc2)cc1 | x | x | x | x | n | x
CCC(C)C(=O)Nc1nnc(SCC(=O)Nc2ccc(F)cc2)s1 (stereo unspecified) | n | n | n | n | n | n
CCc1ccc(NC(=O)CCS(=O)(=O)c2ccc3c(c2)oc(=O)n3C)cc1 | n | -37.1 | n | n | n | n
Cc1ccc(NS(=O)(=O)c2ccc(C)c(NC(=O)COc3ccccc3)c2)c(C)c1 | n | -46 | n | n | n | n
CC(=O)c1ccc(N2CCN(Cc3nnc(-c4ccc(Br)s4)o3)CC2)c(F)c1 | x | x | x | x | n | x

Assay outcomes as filed in PubChem BioAssay.
